The source of these data is PubChem BioAssay AID485318 (Broad Institute, 2010).

The whole screen tested about 1,400 compounds, of which fewer than 10 were called active. These entries were drawn from the full list. A number with no mark means an inactive call.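 Rule for the calls: active = fluorescence-lowering compounds whose fitted half-maximal concentration is at or below ten times the highest valid dose tested; inconclusive = flat curve at 30 to 70% inhibition, or poor fit; inactive = the rest.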

Chain of Histone deacetylase 3 (Homo sapiens) (O15379 whole entry, looked up): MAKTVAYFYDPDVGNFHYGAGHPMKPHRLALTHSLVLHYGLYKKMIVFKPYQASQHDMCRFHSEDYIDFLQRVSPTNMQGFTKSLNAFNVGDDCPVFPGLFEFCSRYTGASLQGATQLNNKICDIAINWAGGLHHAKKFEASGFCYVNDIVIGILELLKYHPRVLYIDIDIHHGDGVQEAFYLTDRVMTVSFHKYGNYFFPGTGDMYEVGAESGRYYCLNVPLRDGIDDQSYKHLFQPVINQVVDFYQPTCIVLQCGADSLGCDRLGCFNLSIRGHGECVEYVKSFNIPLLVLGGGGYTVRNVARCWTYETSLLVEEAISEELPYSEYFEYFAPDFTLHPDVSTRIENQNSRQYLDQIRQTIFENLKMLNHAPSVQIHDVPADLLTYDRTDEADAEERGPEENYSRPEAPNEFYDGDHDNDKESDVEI

This test addresses Histone deacetylase 3 (Homo sapiens) (UniProt O15379). The test is described as follows: HDAC3 deacetylase inhibitors, dose response, counter-screen for JMJD2C/GASC1 demethylase inhibitor project, biochemical, fluorescence, cherry-picked samples (AID 485318).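 Note: enzyme preincubated with compound before substrate and trypsin were added; 0% = neutral control wells and -100% = SAHA positive control wells.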 The settings on record: recombinant HDAC3, fluorogenic peptide/trypsin coupled; series mostly up to 12 µM; activity change, negative = inhibition: at the top concentration. A general note: Counterscreens check selectivity or assay interference.
With `CC(=O)N1CCN(c2ccc(NC(=O)c3ccc4ccccc4c3)cc2)CC1`, the “activity change, negative = inhibition” value was 0.314%.
For `CCN(CC)C(CNS(=O)(=O)c1ccc(Cl)cc1)c1ccccc1` (stereo unspecified), the “activity change, negative = inhibition” value is -0.496%.
Under `CCNC(=S)NC(=NCc1cccnc1)Nc1nc(C)cc(C)n1` stands 0.0784%; under `Cc1ccc(N2NC3(CCN(C(N)=O)CC3)NC2=O)cc1`, -0.0157%.
In the case of `C=CCNC(=S)NNC(=O)COc1cccc(Cl)c1`, the “activity change, negative = inhibition” value is -0.462%.
Under `O=C(O)c1ccccc1OCCOc1ccccc1C(=O)O` stands 0.223%.
With `O=C1NCCC/C1=N/Nc1ccc(F)cc1`, the “activity change, negative = inhibition” value is 0.198%.
Under `CC(C)NC(=O)N(C)C[C@H]1Oc2ccc(NS(=O)(=O)c3ccccc3)cc2C(=O)N([C@H](C)CO)C[C@H]1C` stands 0.293%; under `COc1ccc(-n2cc(C(=O)O)c3ccccc3c2=O)cc1`, 0.371%.
With `O=C(C1CCCCC1)N1CCC(c2nc3c(nnn3Cc3c(F)cccc3Cl)c(=O)[nH]2)CC1` the figure was -0.334%; with `Cc1ccc(C)c(Cn2c(C(=O)OC(C)C)cc3c2ccn3C)c1`, -0.102%; with `NC(=O)COc1cccc2cccnc12`, 0.026%.
With `Cn1c(=O)c2[nH]c(=O)cnc2n(C)c1=S` the figure was 0.57%; with `Cn1nc(N)nc1N1CCN(c2ccc(F)cc2)CC1`, 0.182%; with `NS(=O)(=O)c1ccc(CNC(=S)Nc2ccc(F)c(Cl)c2)cc1`, 0.414%.
For the compound `O=C(O)c1ccc2c(c1)C(=O)N(CCC1=CCCCC1)C2=O`, the “activity change, negative = inhibition” value is 0.227%.
With `CC(C)N(Cc1ccccc1)C(=O)COC(=O)c1ccc2c(c1)OCCO2` the figure was -0.449%; with `NC(=O)NC(=O)CSc1nnc(-c2ccco2)n1Cc1ccccc1`, 0.0902%; with `O=C(OCc1nnc(-c2ccccc2)o1)c1cc(S(=O)(=O)N2CCOCC2)c(Cl)cc1Cl`, -0.233%.
With `COc1ccc(C)cc1NC(=O)CN(C)S(=O)(=O)c1ccc2c(c1)CC(C)N2C(C)=O` (stereo unspecified) the figure was 0.478%; with `OC[C@H]1O[C@@H]2O[C@H]3[C@H](O)[C@@H](O)[C@@H](O[C@H]4[C@H](O)[C@@H](O)[C@@H](O[C@H]5[C@H](O)[C@@H](O)[C@@H](O[C@H]6[C@H](O)[C@@H](O)[C@@H](O[C@H]7[C@H](O)[C@@H](O)[C@@H](O[C@H]1[C@H](O)[C@H]2O)O[C@@H]7CO)O[C@@H]6CO)O[C@@H]5CO)O[C@@H]4CO)O[C@@H]3CO`, -0.216%.
Under `Cc1ccc(C(=O)NCC(=O)OCC(=O)Nc2ccc(Cl)cc2C(F)(F)F)cc1C` stands -0.15%; under `O=c1[nH]cnc2c1c(-c1ccccc1)cn2-c1ccccc1`, 0.0419%; under `Cc1nc2nc(C)c(CCC(=O)NCc3ccc4c(c3)OCO4)c(C)n2n1`, 0.43%.
In the case of `O=c1[nH]cc(N2CCCCCC2)c(=O)[nH]1`, the “activity change, negative = inhibition” value is -0.0271%.
With `O=C(NCc1nnc(SCC(=O)N2CCCCC2)o1)c1c(F)cccc1F` the figure was -0.609%; with `O=C(c1cccs1)N1CCN(S(=O)(=O)c2ccc(F)cc2)CC1`, 0.208%.
With `O=C(CSc1nnnn1-c1ccc(Cl)cc1)N1CCc2ccccc2C1` the figure was -0.296%.
As to `CN(C)c1ccc(C(=O)OCC(=O)N2CCCC2)cc1`, the “activity change, negative = inhibition” value was 0.251%.
With `Cc1ccc(S(=O)(=O)NCCC(=O)OCC(=O)Nc2ccccc2Cl)cc1` the figure was 0.205%.
With `Cc1ccc(S(=O)(=O)NC(=O)NCc2ccc(Cl)cc2)cc1` the figure was -0.66%; with `O=c1cc(N/N=C/c2ccccc2)[nH]c(=O)[nH]1`, -0.139%; with `COc1ccc(NC(=O)N(C)C[C@H]2Oc3c(NS(=O)(=O)c4cccs4)cccc3C(=O)N([C@H](C)CO)C[C@@H]2C)cc1`, 0.309%.
Take `COCCCNC(=S)NNC(=O)c1ccccn1`: the “activity change, negative = inhibition” value was 0.84%.
With `Cc1ccc(OCCSc2nnc(-c3cccs3)n2C)cc1` the figure was -0.407%; with `CCCC(=O)Nc1ccc(Oc2ccc(NC(=O)CCC)cc2)cc1`, 0.3%.
As to `COCCCn1c(SCC(=O)NCc2ccco2)nc2sc3c(c2c1=O)CCC3`, the “activity change, negative = inhibition” value is 0.159%.
With `CC(C)(C)c1ccc(-c2csc(NNC3=NCCCCC3)n2)cc1` the figure was -9.81%; with `CC(OC(=O)c1ccc([N+](=O)[O-])s1)C(=O)Nc1ncc(Cl)cc1Cl` (stereo unspecified), 0.0687%; with `O=C(c1ccc(Cn2cc([N+](=O)[O-])cn2)o1)N1CCCCCC1`, 0.287%.
Under `COc1ccccc1C(=O)OCc1c(-c2ccccc2)ncc2ccccc12` stands -0.395%; under `Cc1ccc2nc(-c3cccc(NS(C)(=O)=O)c3)cc(-c3ccccc3)c2c1`, 0.133%; under `COC(=O)C1=C(C)N(CCc2cc(OC)c(OC)c(OC)c2)C(=O)N[C@H]1c1cccs1`, 0.535%.
As for `COc1ccc(CNCC(=O)Nc2sccc2C#N)cc1`, the “activity change, negative = inhibition” value is -0.369%.
`Cc1nn(-c2cccc(C(=O)O)c2)c(C)c1Oc1ccccc1O`: the “activity change, negative = inhibition” value was -0.0812%.
Under `CCSCC1COC(c2cccn2Cc2ccc(C)cc2)=N1` (stereo unspecified) stands 0.82%; under `COC(=O)CCC(=O)N1CCOCCOCCN(C(=O)CCC(=O)OC)CCOCCOCC1`, 0.687%; under `O=C1c2sc3nc4c(c(=O)n3c2C(=O)N1c1ccccc1)CCC4`, 0.641%.
With `CC(=O)OC(C(=O)NCc1ccc2c(c1)OCO2)c1ccccc1Cl` (stereo unspecified) the figure was -0.735%.
Consider `CCC(=O)Nc1cc2c(cc1C(=O)CC)OCCO2`, for which the “activity change, negative = inhibition” value was -0.0822%.
Under `CCOC(=O)c1cc2n(n1)C(C(F)(F)F)CC(C)N2` (stereo unspecified) stands 0.00685%; under `CCCCNC(=O)c1nn2cc(Br)cnc2c1Br`, 0.783%.
Consider `Clc1ccc(N=c2ssnc2Cl)nc1`, for which the “activity change, negative = inhibition” value was 0.426%.
Under `O=C(c1ccsc1)N1CCN(C(=O)c2cccs2)CC1` stands 0.464%; under `COc1ccc2sc(-c3ccc(S(C)(=O)=O)cc3)c(C#CCO)c2c1`, -0.136%; under `COc1ccc(CCN=C(NS(=O)(=O)c2ccc(Cl)cc2)c2ccccc2)cc1`, 0.401%.
With `CCN(CC)CCSc1nc2ccccc2c(=S)n1-c1ccccc1` the figure was -0.421%; with `O=C(Cn1nc(-c2ccc(Cl)cc2)ccc1=O)NCC1COCCO1` (stereo unspecified), -0.234%; with `CCC(C)(C)NC(=O)C(c1ccc(C)o1)N(Cc1cccs1)C(=O)Cn1nnc2ccccc21` (stereo unspecified), -0.314%.
With `CCC(=O)N1CCc2cc(Br)cc(S(=O)(=O)CC(=O)OC)c21`, the “activity change, negative = inhibition” value was 0.319%.
Turning to `CCN(CC(=O)Nc1ccc2c(c1)OCCO2)C(=O)CC1CCCC1`, the “activity change, negative = inhibition” value was 0.513%.
Under `O=C(CSc1nc(O)c(Cc2ccccc2)c(=O)[nH]1)c1ccccc1` stands -0.826%.
Consider `Cc1ccc(CSc2ncnc3onc(C)c23)cc1`, for which the “activity change, negative = inhibition” value was -0.218%.
Under `CCOC(=O)c1c(NC(=O)c2cc(-c3ccc(O)cc3)on2)sc(C(C)=O)c1C` stands 0.792%; under `C[C@@H](CN1CCC[C@H]1CN1C(N)=NC[C@@H]1Cc1ccccc1)N1C[C@@H](Cc2ccccc2)N(CCc2ccc(Cl)c(Cl)c2)C1=N`, -0.0869%.
With `O=C(CSc1nc(-c2ccco2)cc(C(F)(F)F)n1)Nc1ccc(C(=O)N2CCCCC2)cc1` the figure was -1.01%; with `COc1cccc(OC)c1C(=O)NC(=S)N1CCOCC1`, 0.0161%; with `COc1cccc(-n2nnc3c(=O)n(Cc4ccccc4F)cnc32)c1`, -0.245%.
In the case of `CCn1c(SCC(=O)NCc2ccco2)nnc1-c1cccs1`, the “activity change, negative = inhibition” value is -0.00731%.
With `CSc1nc(N)nc2c1ncn2CC(=O)N[C@H](C)c1cccc2ccccc12` the figure was -0.21%.
Consider `COC(=O)C1=C(C)N(Cc2ccccc2)C(=NCCc2c[nH]c3ccccc23)N[C@H]1c1ccccc1`, for which the “activity change, negative = inhibition” value was 0.954%.
For `CC(=O)c1c(C)[nH]c(C(=O)NCCC2=CCCCC2)c1C`, the “activity change, negative = inhibition” value was 0.207%.
Turning to `COc1ccc(S(=O)(=O)Nc2ccc3c(c2)CC(=O)N([C@@H](C)CO)C[C@H](C)[C@@H](CN(C)S(=O)(=O)c2ccc(F)cc2)O3)cc1`, the “activity change, negative = inhibition” value was -0.0258%.
Under `COc1ccccc1NC(=O)COC(=O)c1[nH]c(=O)[nH]c(=O)c1N` stands -0.201%; under `Cc1cccc(N2CC(C(=O)Nc3nnc(SCC(=O)Nc4nccs4)s3)CC2=O)c1` (stereo unspecified), 0.958%.
Under `CN(C)c1nc(C(=O)Nc2ccccc2)nc(N(C)C)n1` stands 0.331%; under `CCOc1ccc(-c2nc(CSCC(=O)NC3CCCc4ccccc43)c(C)o2)cc1` (stereo unspecified), 0.296%; under `Cc1cc2cc3c(cc2nc1SCC(=O)N1CCOCC1)OCO3`, 0.249%.
On to `CC(C)(C)OC(=O)CNC(=O)c1[nH]cnc1C(=O)N[C@@H](CCCCN)C(=O)OC(C)(C)C`, for which the “activity change, negative = inhibition” value was 0.233%.
Under `COc1ccc(OC)c(Nc2nnc(C)c(=O)[nH]2)c1` stands -0.0817%.
Take `O=C(O)CCCNC(=O)c1cccc(C(=O)NCCCC(=O)O)n1`: the “activity change, negative = inhibition” value is 1.32%.
With `O=C(O)c1cc(O)c2c(c1)[C@@H]([C@H]1c3cc(C(=O)O)cc(O)c3C(=O)c3c(O[C@@H]4O[C@H](CO)[C@@H](O)[C@H](O)[C@H]4O)cccc31)c1cccc(O[C@@H]3O[C@H](CO)[C@@H](O)[C@H](O)[C@H]3O)c1C2=O` the figure was 0.118%; with `CN(C)CCNC(=O)c1onc(CSc2ccncc2)c1C(=O)NCCN(C)C`, -0.121%.
Under `N#CC(C(=O)NCCc1ccccc1)c1nc2ccccc2nc1N1CCOCC1` (stereo unspecified) stands -0.358%; under `COc1ccc(NC(=O)CNC(=O)c2nn(-c3ccc(OC)c(Cl)c3)c(=O)c3ccccc23)c(OC)c1`, -0.0159%; under `Cc1ccc(-c2noc(C3CCN(S(C)(=O)=O)CC3)n2)o1`, -0.331%.
Under `Cc1nnc(N2C(=O)c3cccc4c([N+](=O)[O-])ccc(c34)C2=O)s1` stands 0.858%; under `CCOC(=O)CCCCCC(=O)Nc1ccc2c(c1)CC(=O)N([C@@H](C)CO)C[C@H](C)[C@@H](CN(C)C(=O)Nc1ccc3c(c1)OCO3)O2`, -0.431%.
`CSc1ccccc1C(=O)Nc1ccc(C)c(C)c1`: the “activity change, negative = inhibition” value is -0.311%.
For the compound `CC(C)N(C(=O)[C@H]1CC(CC(=O)NCc2cccc(C(F)(F)F)c2)C(=O)N2CCc3c([nH]c4ccccc34)[C@]12C)C(C)C` (stereo partly specified), the “activity change, negative = inhibition” value was -0.336%.
Under `N#Cc1ccc(C23OCCN2CCn2nc4ccccc4c23)cc1` (stereo unspecified) stands 0.331%.
With `CCc1ccc(NC(=O)C/C(C)=N/NC(=O)COc2ccc(C)cc2Br)cc1` the figure was 0.354%; with `COc1ccc(-c2csc(NNC3=NCCCCC3)n2)cc1`, 0.716%; with `CC1(C)C2CCC1(CS(=O)(=O)N1CCN(c3ccccc3F)CC1)C(=O)C2` (stereo unspecified), 0.137%.
With `Cc1ccc(O)c(C(=O)c2cc(C#N)c(=O)n(CC3CCCO3)c2)c1` (stereo unspecified) the figure was -0.325%; with `CCOC(=O)c1ccc2c(c1)nc(COc1ccc3ccccc3c1)n2CC`, 0.593%; with `O=C(NCc1ccccn1)c1ccc(OC2CCN(Cc3cccs3)CC2)cc1`, -0.641%.
Take `CCOC(=O)c1sc(Nc2nc(OC)cc(OC)n2)nc1C`: the “activity change, negative = inhibition” value was -0.509%.
With `CN(C)C(=O)c1cccc(-c2csc(N3CCC(C(N)=O)CC3)n2)c1`, the “activity change, negative = inhibition” value was 0.16%.
With `COc1ccc(-c2ccc3oc(-c4ccsc4)cc(=O)c3c2)cn1` the figure was 0.0488%.
With `COc1ccc(CCNC(=O)c2cccc(NS(=O)(=O)c3ccccc3F)c2)cc1OC` the figure was 0.204%.
